According to PubChem BioAssay (NCATS):
Inconclusive results are not listed. Calls of active or inactive are those of the source. Calls follow the shape of the dose curve; as a rule, active = well fitted inhibition curve with a large enough effect; inconclusive = small, poorly fitted or top-dose-only effect; inactive = flat fitted curve, though single readings scatter.

Legend:
W2 = assay: qHTS profiling for inhibitors of Plasmodium falciparum proliferation (AID 504749); also: potency is read from the fitted curve at half-maximal effect; conditions: P. falciparum in erythrocytes, SYBR Green DNA, 72 h; series mostly up to 28.7 µM
How it was run: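 Each compound contacts P. falciparum-infected red blood cells for 72 h at 37 C; lysis buffer (Tris, EDTA, saponin, Triton X, SYBR Green I) is added and fluorescence measured next morning; values normalized to controls.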

CRL-7250 = normal cell line; assay: Cytotoxic Profiling of Annotated Libraries Using Quantitative High-Throughput Screening (AID 1296008); conditions: Five cell lines viability, CellTiter-Glo ATP luminescence, 48-72 h; max response: stronger effect = lower value; also: potency is read from the fitted curve at half-maximal effect; as to max response: % is scaled to controls: 0 for no effect and ±100 for the full control effect
How it was run: (§1)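 Cells exposed to compounds for 48 or 72 hr at 37 degrees Celsius. Viability read as ATP-coupled luminescence with CellTiter-Glo after 10 min at room temperature.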

HEK293 = assay: as above; conditions: Five cell lines viability, CellTiter-Glo ATP luminescence, 48-72 h; max response: stronger effect = lower value
How it was run: as §1

HaCat [1] = assay: as above; conditions: Five cell lines viability, CellTiter-Glo ATP luminescence, 48-72 h; max response: stronger effect = lower value
How it was run: as §1

KB-3-1 = assay: as above; conditions: Five cell lines viability, CellTiter-Glo ATP luminescence, 48-72 h; max response: stronger effect = lower value
How it was run: as §1

NIH3T3 = assay: as above; conditions: Five cell lines viability, CellTiter-Glo ATP luminescence, 48-72 h; max response: stronger effect = lower value
How it was run: as §1

MCC-13 = assay: qHTS assay to identify novel small-molecules to repurpose for Merkel cell carcinoma treatment (AID 1296009); conditions: MCC and control cell lines, CellTiter-Glo viability, 72 h; series mostly up to 46 µM
How it was run: (§2)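 Dose-response viability screen; 72 hr exposure at 37 degree celsius; CellTiter-Glo added, 10 min room temperature, luminescence read; RLUs scaled between no-cell and DMSO wells.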

MCC-26 = assay: as above; conditions: MCC and control cell lines, CellTiter-Glo viability, 72 h; series mostly up to 46 µM
How it was run: as §2

HACAT [2] = assay: as above; conditions: MCC and control cell lines, CellTiter-Glo viability, 72 h; at 44.8 µM (top of the series) unless noted
How it was run: as §2

HEK293T = assay: as above; conditions: MCC and control cell lines, CellTiter-Glo viability, 72 h; at 44.8 µM (top of the series) unless noted
How it was run: as §2
Also: nearly all actives have a fitted effect of over 60% in size.

Cc1cccc(C)c1NC(=O)c1ccccc1C(=O)O
inactive: Potency (W2) | outcome (CRL-7250) | max response (HEK293) 0.24% | max response (HaCat [1]) 1.31% | max response (KB-3-1) -0.148% | max response (NIH3T3) -5.01% | Potency (MCC-13) | Potency (MCC-26)

Cc1nc(-c2ccc(Cl)cc2)oc1COC(C)(C)C(=O)O
inactive: Potency (W2) | outcome (CRL-7250) | max response (HEK293) 4.06% | max response (HaCat [1]) 3.89% | max response (KB-3-1) -5.49% | max response (NIH3T3) 1.1% | Potency (MCC-13) | Potency (MCC-26)

C=C[C@H]1CN2CC[C@H]1C[C@@H]2[C@@H](O)c1ccnc2ccc(OC)cc12
inactive: max response (CRL-7250) -2.42% | max response (HEK293) -4.02% | max response (HaCat [1]) -4.58% | max response (KB-3-1) -6.93% | max response (NIH3T3) 1.59% | Potency (MCC-13) | Potency (MCC-26)

CCOC(=O)Nc1ccc2c(c1)N(C(=O)CCN1CCOCC1)c1ccccc1S2
inactive: Potency (W2) | max response (CRL-7250) -6.24% | max response (HEK293) -28.3% | max response (HaCat [1]) -10.7% | max response (KB-3-1) 0.404% | max response (NIH3T3) -4.09% | Potency (MCC-13) | Potency (MCC-26)

CCCCNC(=O)NS(=O)(=O)c1ccc(N)cc1
inactive: Potency (W2) | max response (CRL-7250) -16.6% | max response (HEK293) 2.1% | max response (HaCat [1]) 3.3% | max response (KB-3-1) 10% | max response (NIH3T3) -1.55% | Potency (MCC-13) | Potency (MCC-26)

O=C(O)c1ccc(S(=O)(=O)N(Cl)Cl)cc1
inactive: Potency (W2) | max response (CRL-7250) 3.6% | max response (HEK293) 3.96% | max response (HaCat [1]) -0.853% | max response (KB-3-1) -9.69% | max response (NIH3T3) -3.94% | Potency (MCC-13) | Potency (MCC-26)

CCCCCCCCCCCCCC(=O)OC(C)C
inactive: Potency (W2) | max response (CRL-7250) -4.95% | max response (HEK293) -0.105% | max response (HaCat [1]) -4.71% | max response (KB-3-1) -19% | max response (NIH3T3) 2.35% | Potency (MCC-13) | Potency (MCC-26)

CC(=O)OCC1=C(C(=O)O)N2C(=O)[C@@H](NC(=O)CSc3ccncc3)[C@H]2SC1
inactive: max response (CRL-7250) -1.6% | max response (HEK293) 4.22% | max response (HaCat [1]) 0.118% | max response (KB-3-1) 2.34% | max response (NIH3T3) 1.18% | Potency (MCC-13) | Potency (MCC-26)

CC[C@H](c1ccc(O)cc1)[C@@H](CC)c1ccc(O)cc1
inactive: Potency (W2) | max response (CRL-7250) 3.93% | max response (HEK293) -17.5% | max response (HaCat [1]) 0.0962% | max response (KB-3-1) 5.55% | max response (NIH3T3) 4.6% | Potency (MCC-13) | Potency (MCC-26)

FC1(F)C(F)(F)C(F)(F)C2(F)C(F)(F)C(F)(F)C(F)(F)C(F)(F)C2(F)C1(F)F (centres undefined)
inactive: Potency (W2) | max response (CRL-7250) 4.26% | max response (HEK293) 3.06% | max response (HaCat [1]) 0.333% | max response (KB-3-1) 4.98% | max response (NIH3T3) 1.4% | Potency (MCC-13) | Potency (MCC-26)

CCCCC(CC)COC(=O)c1ccc(N(C)C)cc1 (centres undefined)
inactive: Potency (W2) | outcome (CRL-7250) | max response (HEK293) -4.34% | max response (HaCat [1]) -11.9% | max response (KB-3-1) 0.633% | max response (NIH3T3) 4.63% | Potency (MCC-13) | Potency (MCC-26)

CCCCCCCCOc1ccc(C(=O)c2ccccc2)c(O)c1
inactive: Potency (W2) | max response (CRL-7250) -1.36% | max response (HEK293) -1.87% | max response (HaCat [1]) -8.31% | max response (KB-3-1) 1.72% | max response (NIH3T3) -1.51% | Potency (MCC-13) | Potency (MCC-26)

CC(C(=O)O)c1cccc(Oc2ccccc2)c1 (centres undefined)
inactive: max response (CRL-7250) -6.67% | max response (HEK293) -4.21% | max response (HaCat [1]) -15.2% | max response (KB-3-1) -5.06% | max response (NIH3T3) -0.596% | Potency (MCC-13) | Potency (MCC-26)

NS(=O)(=O)Cc1noc2ccccc12
inactive: Potency (W2) | max response (CRL-7250) 0.547% | max response (HEK293) -4.5% | max response (HaCat [1]) 1.67% | max response (KB-3-1) 2.97% | max response (NIH3T3) 0.477% | Potency (MCC-13) | Potency (MCC-26)

Nc1nc(-c2ccccc2)c(Br)c(=O)[nH]1
inactive: Potency (W2) | max response (CRL-7250) -18.3% | max response (HEK293) -28.5% | max response (HaCat [1]) -7.63% | max response (KB-3-1) 4.06% | max response (NIH3T3) -18.4% | Potency (MCC-13) | Potency (MCC-26)

C=C1c2cccc(O)c2C(O)=C2C(=O)[C@]3(O)C(O)=C(C(N)=O)C(=O)[C@@H](N(C)C)[C@@H]3[C@@H](O)[C@H]12
inactive: outcome (CRL-7250) | max response (HEK293) -1.35% | max response (HaCat [1]) -8.16% | max response (KB-3-1) -4.44% | outcome (NIH3T3) | Potency (MCC-13) | Potency (MCC-26)

CC(=O)O[C@]1(C(C)=O)CC[C@H]2[C@@H]3C=C(Cl)C4=CC(=O)CC[C@]4(C)[C@H]3CC[C@@]21C
active: Potency (W2) 10.7 µM | Potency (HEK293) 18.8 µM
inactive: max response (CRL-7250) -6.12% | outcome (HaCat [1]) | max response (KB-3-1) 2.1% | outcome (HACAT [2]) | Potency (MCC-13) | Potency (MCC-26)

COc1cc([C@H]2Oc3cc([C@H]4Oc5cc(O)cc(O)c5C(=O)[C@@H]4O)ccc3O[C@@H]2CO)ccc1O
inactive: outcome (CRL-7250) | max response (HEK293) -17.6% | max response (HaCat [1]) -5.16% | max response (KB-3-1) 47.9% | Potency (MCC-13) | Potency (MCC-26)

NS(=O)(=O)c1ccc(Cl)c(S(N)(=O)=O)c1
inactive: Potency (W2) | max response (CRL-7250) -4.09% | outcome (HEK293) | max response (HaCat [1]) -3.23% | max response (NIH3T3) -4.55% | outcome (HEK293T) | Potency (MCC-13) | Potency (MCC-26)

Cc1c[nH]c2ccccc12
inactive: Potency (W2) | outcome (CRL-7250) | max response (HEK293) 2.22% | outcome (HaCat [1]) | outcome (NIH3T3) | outcome (HACAT [2]) | Potency (MCC-13) | Potency (MCC-26)
